Measurements taken from PubChem BioAssay AID463173 (ICCB-Longwood Screening Facility, Harvard Medical School, 2010).
About 4,300 (8.3%) of roughly 52,000 compounds were called active. No stated cut-off is given here; in the data, active means survival mostly below about 52% (no sharp cut-off); inactive means mostly above about 56%. The full list was thinned out, with actives kept by preference.

System: DeltatarO mutant
Experiment: S. aureus survival, RN4220 and DeltatarO strains – OD600, teichoic acid synthesis inhibitors, primary screen (AID 463173)
Settings: S. aureus RN4220 wild type/DeltatarO growth, OD600, 18 h, stronger effect = lower value, screened at 18.75 µg/mL (by protocol)

Row | Compound | survival
1 | N#CC(C(=O)c1ccc(F)cc1)c1nc2ccccc2[nH]1 (centres undefined) | 86% (inactive)
2 | CCOc1ccc(CCNC(=O)NCc2noc3ccc(C)cc23)cc1 | 74% (inactive)
3 | NC(=O)c1c(NC(=O)c2cc(-c3ccc(F)cc3)on2)sc2c1CCCC2 | 62% (inactive)
4 | Cc1cccc(N2CCN(C(=O)c3ccc(NC(=O)c4nsc5ccccc45)cc3)CC2)c1C | 76% (inactive)
5 | Cc1cccc(CNC(=O)CCn2c(=O)c3cccn3c3ccc(F)cc32)c1 | 92% (inactive)
6 | CCCn1cc(S(=O)(=O)c2cccc(Cl)c2)c(=O)c2cc(F)c(N3CCOCC3)cc21 | 74% (inactive)
7 | COc1ccc(CNC(=O)Cn2c(=O)cc(-c3ccccc3)c3c(C)nn(C)c32)cc1 | 67% (inactive)
8 | COc1ccc(Br)cc1C1Sc2ccccc2NC2=C1C(=O)c1ccccc12 (centres undefined) | 31% (active)
9 | CCOC(=O)C1CCCN(CC(=O)N2CCCc3c2c(=O)oc2ccc(OCc4ccccc4)cc32)C1 (centres undefined) | 121% (inactive)
10 | CC(C)(C)NC(=O)c1cccc(NC(=O)c2ccco2)c1 | 101% (inactive)
11 | CC(C)NC(=O)c1ccc(Cn2c(=O)c3cccn3c3cccnc32)cc1 | 44% (active)
12 | CCc1ccc(NC(=O)NCCc2c(C)nn(C)c2C)cc1 | 72% (inactive)
13 | COc1cccc(C(=O)NC(c2ccc(Cl)cc2)c2cc(Cl)c3cccnc3c2O)c1 (centres undefined) | 89% (inactive)
14 | O=S(=O)(Nc1nc2ccccc2nc1Nc1ccccc1Br)c1ccccc1 | 112% (inactive)
15 | Cc1cc(C)c(S(=O)(=O)NCC(c2ccco2)N2CCOCC2)c(C)c1 (centres undefined) | 89% (inactive)
16 | CCc1ccc(NC(=O)CSc2nccn2-c2ccc(OC)cc2)cc1 | 107% (inactive)
17 | COC(=O)c1ccc(Oc2nc3c(c(=O)n(C)c(=O)n3C)n2C(C)C)cc1 | 85% (inactive)
18 | CCOc1ccccc1NC(=O)NC1(C(=O)NCc2ccco2)CCCCC1 | 84% (inactive)
19 | O=C(Nc1cc(C(F)(F)F)ccc1Cl)c1noc2c1CCCCC2 | 82% (inactive)
20 | Cc1ccc(C)c(Nc2nc(-c3ccccc3)c3cc(Br)ccc3n2)c1 | 43% (active)
21 | O=C(NCc1ccco1)c1ccc2c(c1)N(Cc1cccc(Cl)c1)C(=O)c1ccccc1S2=O (centres undefined) | 63% (inactive)
22 | CNCC(=O)NC(c1ccccc1)c1ccccc1 | 97% (inactive)
23 | Cc1ccc(-c2nc3ccccc3o2)cc1NC(=O)c1cccc2c(Cl)cccc12 | 47% (active)

Row | Compound | survival
24 | Cc1ccccc1C(=O)Nc1c(C(=O)Nc2cccc(F)c2)oc2ccccc12 | 46% (active)
25 | CCC(C(=O)NCCc1ccc(SC)cc1)n1nc(C)c2c(C)n(-c3ccc(C)cc3)nc2c1=O (centres undefined) | 80% (inactive)
26 | CCN(c1ccccc1)S(=O)(=O)c1nnc(NC(=O)c2ccco2)s1 | 39% (active)
27 | Cc1ccc(C)c(N2CCN(CCCNC(=O)c3cnn(-c4ccccc4)c3C3CCN(C(=O)OC(C)(C)C)CC3)CC2)c1 | 104% (inactive)
28 | Cc1cc(OC(C)C(=O)N2CCC(c3nc4ccccc4o3)CC2)ccc1Cl (centres undefined) | 57% (inactive)
29 | COc1ccccc1NC(=O)c1cc2c([nH]c1=O)CC(C)(C)CC2=O | 90% (inactive)
30 | O=S1(=O)CCC(NCc2ccccc2)C1 (centres undefined) | 89% (inactive)
31 | COc1ccc(S(=O)(=O)c2cc3cc(C(C)(C)C)cc(O)c3oc2=O)cc1 | 26% (active)
32 | CN1CCN(C(=O)c2ccc3c(c2)N(Cc2c(F)cccc2Cl)C(=O)c2ccccc2S3)CC1 | 85% (inactive)
33 | Oc1ccccc1-c1nc(/C=C/c2ccc(F)cc2)nn1-c1ccccc1 | 26% (active)
34 | COc1ccccc1CNC(=O)c1ccc2c(c1)nc(C)n2-c1cccc(C)c1 | 74% (inactive)
35 | Cc1cccc(NC(=O)CN2C(=O)CSc3ccc(S(=O)(=O)N4CCCC4)cc32)c1C | 92% (inactive)
36 | CCN1CCN(CCCNC(=O)c2cnn(-c3ccc(OC)cc3)c2C2CCN(C(=O)OC(C)(C)C)CC2)CC1 | 95% (inactive)
37 | Cc1cccc(NC(=O)c2ccc3c(O)c(S(=O)(=O)c4ccccc4)c(=O)[nH]c3c2)c1C | 88% (inactive)
38 | COc1cccc(Nc2nc3ccccc3c3nncn23)c1 | 89% (inactive)
39 | CCOCCc1nn2c(=O)cc(COC(=O)c3ccc(NC(=O)c4ccc(F)cc4)cc3)nc2s1 | 32% (active)
40 | Cc1cccc(-n2cc(-c3ccccc3)c3c(N4CCC(C)CC4)ncnc32)c1 | 90% (inactive)
41 | CC(C)=CCc1c(O)cc(O)c2c1OC(c1ccccc1)CC2=O (centres undefined) | 1% (active)
42 | CCC(C)OC(=O)/C(C#N)=C/c1ccc(-c2ccc(Br)cc2)o1 (centres undefined) | 43% (active)
43 | O=C(Cn1ncn2c(cc3ccccc32)c1=O)NCc1ccc(F)cc1 | 104% (inactive)
44 | COC(=O)C1=CN(C2CC2)C=C(C(=O)OC)C1c1ccsc1 | 60% (active)
45 | COc1nc(C)ccc1-c1noc(-c2ccccc2)n1 | 102% (inactive)
46 | CC1=C(c2cccc(Cl)c2)S(=O)(=O)NC1=NCc1ccccc1C | 99% (inactive)

Row | Compound | survival
47 | COc1ccc(-c2noc(-c3ccc(N4CCCC4)c([N+](=O)[O-])c3)n2)cc1 | 108% (inactive)
48 | COCCNC(=O)c1ccc2c(=O)n(CCOC)c(SCC(=O)c3c[nH]c4ccccc34)nc2c1 | 17% (active)
49 | CC(C)Oc1ccc(CNS(=O)(=O)c2ccc3c(c2)C(C)(C)C(=O)N3C)cc1 | 84% (inactive)
50 | O=C(Nc1ccc2nc(SCCOc3ccccc3Cl)sc2c1)c1ccco1 | 14% (active)
51 | Cc1ccc(OCCSc2nnc(-c3cccs3)o2)cc1Cl | 45% (active)
52 | CCCOC(=O)c1c(NC(=O)c2nc3ncccn3n2)sc(C(=O)OCC)c1C | 68% (inactive)
53 | CS(=O)(=O)c1ncc(Cl)c(C(=O)N2CCN(c3cccc(Cl)c3)CC2)n1 | 17% (active)
54 | CCOC(=O)c1noc2ncn(Cc3cccc(C#N)c3)c(=O)c12 | 130% (inactive)
55 | O=C(Cn1c(C(=O)N(Cc2ccco2)CC2CCCO2)cc2sccc21)c1ccccc1 (centres undefined) | 68% (active)
56 | COc1ccc(C)cc1S(=O)(=O)N1CCN(c2cccc(Cl)c2)CC1 | 59% (inactive)
57 | COc1ccc(NC(=O)c2ccc(-c3cccc(Cl)c3C)o2)cc1 | 16% (active)
58 | O=C(Cc1ccccc1)NC1CCN(S(=O)(=O)c2cccc(F)c2)CC1 | 80% (inactive)
59 | CCOC(=O)c1sc2nc(C)n(CC(=O)Nc3cccc(Cl)c3)c(=O)c2c1C | 71% (inactive)
60 | CCn1cc2nc(SCc3ccccc3Cl)n(CCc3ccccc3)c(=O)c2n1 | 74% (inactive)
61 | CCCCSc1nnc2c(n1)OC(C)N(C(C)=O)c1ccccc1-2 (centres undefined) | 154% (inactive)
62 | CCN(CC)S(=O)(=O)c1ccc2nc(NC(=O)c3ccc(Br)o3)sc2c1 | 87% (inactive)
63 | Cc1nn(-c2cc(N3CCOCC3)ccc2N)c(=O)c2ccccc12 | 76% (inactive)
64 | CCN(CC)C(=O)Cn1cc(SCC(=O)Nc2cccc(C)c2)c2ccccc21 | 69% (inactive)
65 | CCOc1ccc(CCNC(=O)c2ccc(Cn3c(=O)c4cccn4c4cccnc43)cc2)cc1 | 93% (inactive)
66 | COc1ccc(-n2c3c(cc(-c4nc(-c5ccc(C)cc5)cs4)c2=O)C(=O)CC(C)(C)C3)cc1 | 54% (inactive)
67 | O=S(=O)(c1ccc(OC(F)(F)F)cc1)N1CCC(c2nc3ccccc3s2)CC1 | 65% (inactive)
68 | O=C1CN(C(=O)COc2ccc(Cl)cc2)C(c2ccc(F)cc2)c2cc(Cl)ccc2N1 (centres undefined) | 45% (inactive)
69 | Cc1ccc(Nc2ncc(C(=O)N3CCN(c4ccc(F)cc4)CC3)c3ccccc23)cc1Cl | 76% (inactive)

Row | Compound | survival
70 | Cc1ccc(OCCCn2c(-c3ccc(Cl)cc3)nc3ccccc3c2=O)cc1C | 58% (inactive)
71 | COc1ccc(CNC(=O)c2cc3c(-c4ccccc4F)nn(C)c3s2)c(OC)c1 | 101% (inactive)
72 | COc1ccc(Cn2c(CCC(=O)Nc3ccc(OC)c(Cl)c3)nc3cccnc32)cc1 | 113% (inactive)
73 | Cc1ccccc1-c1noc(-c2ccc(N3CCC(C)CC3)c([N+](=O)[O-])c2)n1 | 55% (inactive)
74 | CCOC(=O)N1N=C(C)CC1(O)c1ccccc1 (centres undefined) | 90% (inactive)
75 | CCOc1ccc(NC(=O)c2cc3nc(-c4ccc(OC)cc4)cc(C(F)(F)F)n3n2)cc1 | 134% (inactive)
76 | Cc1cc(C)cc(NC(=O)Cn2c(=O)c3ccccc3n3nncc23)c1 | 83% (inactive)
77 | Cc1c(NC(=O)c2ccc(-c3ccc(F)cc3)o2)cccc1-c1nc2ncccc2o1 | 55% (inactive)
78 | CCC(CC)C(=O)OCc1cc(=O)n2nc(C3CCCCC3)sc2n1 | 88% (inactive)
79 | CCc1cccc(C)c1NC(=O)CN1CCCN(Cc2ccccc2Cl)S1(=O)=O | 55% (inactive)
80 | COc1ccc(C2=Nc3ccc(OC(F)(F)F)cc3NC(c3cccnc3)=N2)cc1 | 67% (inactive)
81 | CN1CC(C(=O)O)CC1=O (centres undefined) | 83% (inactive)
82 | O=C(CSCn1nnc2c(=O)[nH]c(Cc3ccc(F)cc3)nc21)Nc1cccc(C(F)(F)F)c1 | 64% (inactive)
83 | CCOC(=O)c1ccccc1NC(=O)COc1ccccc1-c1nnc(-c2ccccc2)o1 | 49% (inactive)
84 | CCOc1c(Cl)cc(CNc2ccc3[nH]c(=O)[nH]c3c2)cc1OC | 95% (inactive)
85 | Cc1nc2c(C(=O)NCCc3ccccc3)c[nH]n2c(=O)c1Cc1ccccc1F | -13% (active)
86 | CCN(CC)C(=O)c1sc2c(c1C)c(=O)n(-c1ccc(Cl)c(Cl)c1)c(=O)n2CC(=O)Nc1cccc(OC)c1 | 70% (inactive)
87 | O=C(c1ccccc1)c1ccc2nc(Nc3cc(Cl)ccc3O)c3nncn3c2c1 | 118% (inactive)
88 | Cc1nc(-c2ccc(S(=O)(=O)Nc3ccc(OC(F)(F)F)cc3)cc2)co1 | 78% (inactive)
89 | N#C/C(=C/c1ccc(N2CCCCC2)o1)C(=O)NCCc1c[nH]c2ccccc12 | 76% (inactive)
